MITF inh = MITF inhibitors, primary screen, biochemical, AlphaScreen, human; Microphthalmia-associated transcription factor (Homo sapiens), O75030; actives 0.91% (n = 650,000); inhibition, % at 2.6 µM; AID 1259374, 2018; AlphaScreen MITF homodimerization, bead proximity signal; in the data active = inhibition above about 50%;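 note: 0% = vehicle wells with protein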
FBW7 act = FBW7 E3 ligase activators, primary screen, biochemical, AlphaScreen, human; F-box/WD repeat-containing protein 7 (Homo sapiens), Q969H0; AlphaScreen FBW7–phospho-cyclin E peptide binding, activator screen; normalized activity (activation), % at 26.1 µM; actives 0.13% (n = 650,000); AID 1259310, 2017; in the data active = normalized activity above about 1.9%;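 note: purified mutant Fbw7 with reduced substrate affinity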
Target sequence (Q969H0 whole entry, looked up): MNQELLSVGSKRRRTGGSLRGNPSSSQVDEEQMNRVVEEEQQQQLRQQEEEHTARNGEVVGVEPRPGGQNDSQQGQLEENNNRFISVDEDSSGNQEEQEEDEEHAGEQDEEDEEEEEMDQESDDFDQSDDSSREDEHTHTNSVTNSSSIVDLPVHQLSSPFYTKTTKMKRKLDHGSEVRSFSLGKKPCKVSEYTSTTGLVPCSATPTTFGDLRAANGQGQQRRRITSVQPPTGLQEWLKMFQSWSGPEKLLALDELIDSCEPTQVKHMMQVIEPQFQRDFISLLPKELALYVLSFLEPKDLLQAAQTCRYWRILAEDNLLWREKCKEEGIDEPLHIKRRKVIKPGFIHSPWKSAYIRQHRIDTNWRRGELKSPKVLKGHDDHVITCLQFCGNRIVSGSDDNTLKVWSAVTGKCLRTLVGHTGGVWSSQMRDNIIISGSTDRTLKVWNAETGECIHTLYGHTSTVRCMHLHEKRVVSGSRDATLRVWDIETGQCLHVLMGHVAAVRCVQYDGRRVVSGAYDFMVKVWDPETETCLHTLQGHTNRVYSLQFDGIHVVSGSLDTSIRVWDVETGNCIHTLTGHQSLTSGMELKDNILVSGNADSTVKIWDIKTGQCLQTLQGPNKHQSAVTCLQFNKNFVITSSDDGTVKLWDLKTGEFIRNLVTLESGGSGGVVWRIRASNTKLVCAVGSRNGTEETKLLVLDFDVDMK
GPR151 activ = activators of human GPR151, primary screen, cell-based, PathHunter beta-arrestin, luminescence | actives 1% (n = 650,000) | G-protein coupled receptor 151 (Homo sapiens), Q8TDV0 | PathHunter beta-arrestin GPR151 cells | activation, % at 11.2 µM; in the data active = activation above about 4.9%;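 note: 0% = median of compound wells and 100% = cells with positive control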
TEAD-YAP inh = TEAD-YAP interaction inhibition, primary screen, TEAD-YAP interaction inhibitor project, luminescence, HEK-TIYL cells. TEAD-Gal4/YAP UAS-luciferase luminescence. inhibition, % at 9.12 µM. actives 1.4% (n = 640,000). AID 1259422, 2018; in the data active = inhibition above about 32%;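 note: 0% = median of test compound wells and 100% = reference inhibitor wells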
Active calls of the source: *. Sampled rows, rich in hits. Any-hit rate of the full collection: about 3.5%.

SMILES	MITF inh	FBW7 act	GPR151 activ	TEAD-YAP inh
NNC(=O)c1c(N)n(-c2ccc3ccccc3c2)c2nc3ccccc3nc12	-3	1	0	47*
Nc1nc(Nc2ccncn2)nc2c1ncn2-c1ccccc1	-4	4.2*	0	-10
COc1ccc(Br)cc1/C=C1\C(=O)ON=C1C	65*	0	-1	-5
O=C(N/N=C/c1ccc([N+](=O)[O-])cc1)c1cccs1	-3	0	0	-40
O=C(COc1ccc(Cl)cc1Cl)Nc1ccc(NC(=O)c2ccco2)c(Cl)c1	-2	0	0	-17
Nc1ccc(-c2nc3ccc(O)cc3[nH]2)cc1	-9	0	-5	77*
COc1cc(/C=N/NC(=O)CN2CC(c3ccccc3)CC2=O)cc2sc(=O)oc12 (stereo not drawn)	0	0	0	5
Cc1ccc(-c2cnc3c(Nc4ccc5[nH]ccc5c4)nccn23)cc1	14	1	1	3
CCOCCCNC(=O)/C(C#N)=C/c1ccc(Cl)c([N+](=O)[O-])c1	16	1	-3	5
COc1ccc(OC)c(C(=O)COC(=O)C(CO)NS(=O)(=O)c2ccc(F)cc2)c1 (stereo not drawn)	1	0	0	3
COc1ccccc1CNC(=O)c1cnn2c(C)c(Cc3ccc(F)cc3)c(C)nc12	8	0	1	0
Cc1nc2ccccc2n1CC(O)COc1ccc(C(C)C)cc1 (stereo not drawn)	-3	0	0	48*
COC(=O)C1=CN(C)C=C(C(=O)OC)C1c1ccc(OCc2ccccc2)c(OC)c1	-5	0	2	-18
COc1ccc(/C=C/c2ccc(N)cc2)cc1	13	0	-1	41*
COc1cc(/C=C(/C#N)C(=O)Nc2ccc(O)cc2)cc(Br)c1O	0	0	2	43*
O=C(O)CCCN1C(=O)/C(=C/c2ccc(O)cc2)SC1=S	15	0	-6	75*
COCC(C)n1c(C)cc(C(=O)COC(=O)c2n[nH]c3ccccc23)c1C (stereo not drawn)	18	0	-2	88*
O=C(CCCC(=O)N(CC(=O)NC1CCCCC1)Cc1ccccc1)Nc1ccccn1	13	0	0	6
Cc1ccc(S(=O)(=O)Nc2ccccc2C(=O)Nc2nc3ccc(Cl)cc3s2)cc1	-11	0	1	2
CCC(CC)C(=O)NC(C)c1ccccc1 (stereo not drawn)	10	0	-1	-9
CC(C)C(=O)N1CCC[C@@H](Cn2nc(-c3cccs3)ccc2=O)C1	-4	0	1	69*
CC(C)(C)c1ccc(OCC(=O)c2ccc(O)cc2O)cc1	-6	0	-3	96*
COC(=O)C1=C(C)NC(S)=C(C#N)C1c1cccs1 (stereo not drawn)	20	0	-1	6
COc1ccc(NC(=O)c2c(NC(=O)c3cccs3)sc3c2CCC(C)C3)cc1 (stereo not drawn)	-13	0	0	-3
CN1C(=O)C(=Cc2ccc(OCc3cccc([N+](=O)[O-])c3)cc2)C(=O)N(C)C1=S	9	0	-4	-31
SMILES	MITF inh	FBW7 act	GPR151 activ	TEAD-YAP inh
CCn1c2ccccc2c2cc(CN3CCN(Cc4cc(OC)c(O)c(OC)c4)CC3)ccc21	46	0	1	-6
COC(=O)c1ccc(C)c(NS(=O)(=O)c2ccc(C)cc2)c1	-6	0	0	56*
CCC[C@@H]1NC(=O)[C@@H]2C[C@H](NC(=O)c3ccc(Cl)cc3)CN2C1=O	-3	0	0	4
Cc1ccccc1Cc1c(C)nc2c(C(=O)N3CCN(c4cccc(Cl)c4)CC3)cnn2c1C	6	0	3	4
O=C(/C=C/c1ccccc1)N1CCc2ccccc21	6	0	-6	66*
COc1ccc(NS(=O)(=O)c2c(C)cc(C)cc2C)cc1OC	3	0	0	45*
Cc1cccc(N2C(=O)CNC2=S)c1C	-7	0	-1	10
COc1cccc(CN2CCC(=O)N(Cc3ccc(F)cc3)CC2)c1	8	0	-1	1
COc1ccc(-c2nnc(SCC(=O)NCc3ccccc3)nc2-c2ccc(OC)c(OC)c2)cc1OC	-12	0	0	47*
Cc1ccc2nc(NC(=O)CC(C)CC3=NS(=O)(=O)c4ccccc4N3)sc2c1 (stereo not drawn)	-2	0	1	-4
Oc1c(C(c2ccncc2)N2CCOCC2)ccc2cccnc12 (stereo not drawn)	90*	0	1	71*
COC(=O)c1c(C)oc2ccc(N(C(=O)c3ccc([N+](=O)[O-])cc3)S(=O)(=O)c3ccc(C)cc3)cc12	21	0	0	58*
COc1cccc(NC(=O)Cn2c(C)cc(=O)c3ccccc32)c1	13	0	0	54*
O=C(CNC(=O)c1ccccc1)NCC(=O)N/N=C/c1cccc([N+](=O)[O-])c1	2	0	0	19
Cc1ccc(OCC(=O)Nc2cccc(C(=O)O)c2)c(Br)c1	14	0	-10	98*
Oc1ccc(Nc2nccn3c(-c4cccc(O)c4)cnc23)cc1	20	0	2	4
CC(=O)C/C(C)=N/NC(=O)C(C)Oc1ccc(Cl)cc1C (stereo not drawn)	3	0	0	17
CN1C/C(=C/c2ccco2)C(=O)/C(=C/c2ccco2)C1	28	0	0	3
CCc1ccccc1NC(=O)CSC1=C(C#N)C(c2ccc(C)o2)C2=C(CCCC2=O)N1 (stereo not drawn)	-3	0	-1	55*
CN(C)c1cc(F)cc(-c2ccnc(Nc3ccc(-n4cnc(N5CCC(O)CC5)n4)cc3)n2)c1	-9	0	3	65*
CC(=O)Nc1cccc(-c2cnc3c(NCc4ccco4)nccn23)c1	12	2.3*	2	47*
COc1ccccc1N1CCN(Cc2cc(COCc3ccccc3)c3cccnc3c2O)CC1	49	-1	0	74*
CC1=NN(c2ccc(C(=O)O)cc2)C(=O)/C1=C\c1ccc([N+](=O)[O-])o1	71*	0	-1	6
CCOc1cccc2cc(C(=O)Nc3ccccc3-c3nc4ccccc4s3)oc12	-13	0	3	1
O=C(CC(NCc1ccco1)C(=O)O)Nc1cccc(Cl)c1Cl (stereo not drawn)	4	0	2	16
COc1cccc(OCCOc2ccc(/C=C3/C(=N)N4OC(C)=CC4=NC3=O)cc2OC)c1	22	0	0	-6
CC[N+]1=C(C)C(C)(C)c2cc(C)ccc21	16	0	0	50*

Screens deposited in PubChem BioAssay by The Scripps Research Institute Molecular Screening Center.
